{
  "source": "PubChem BioAssay (EPA / NIEHS)",
  "note": "Records with an inconclusive call do not appear. The source holds several records for some structures; these can differ, active in one and inactive in another. Calls of active or inactive are those of the source. How the source made its calls: active means hit-call score of the fitted dose curve at least 0.9, where 1 is the maximum; inconclusive means response in the unintended direction; inactive means score below 0.9.",
  "data": [
    {"biological_target": "Cellular tumor antigen p53 (Homo sapiens) (UniProt P04637)", "sequence (P04637 whole entry, looked up)": "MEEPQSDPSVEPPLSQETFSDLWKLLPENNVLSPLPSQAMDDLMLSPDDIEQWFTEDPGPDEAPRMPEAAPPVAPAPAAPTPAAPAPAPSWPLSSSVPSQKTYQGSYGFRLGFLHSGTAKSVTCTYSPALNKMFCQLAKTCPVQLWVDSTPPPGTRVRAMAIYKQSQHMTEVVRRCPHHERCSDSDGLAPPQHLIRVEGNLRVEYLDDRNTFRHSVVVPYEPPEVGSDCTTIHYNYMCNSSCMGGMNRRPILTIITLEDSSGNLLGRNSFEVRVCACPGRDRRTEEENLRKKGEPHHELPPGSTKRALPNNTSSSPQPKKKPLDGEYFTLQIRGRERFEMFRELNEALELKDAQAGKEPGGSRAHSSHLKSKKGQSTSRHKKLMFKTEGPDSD", "test": "TOX21_p53_BLA_p3_ratio: Tox21 HCT-116 p53 Agonism Beta-lactamase Assay, Ratio, Phase 3 (AID 2283596)", "outline": "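HCT116 p53-bla cells (4000/well) given compound in DMSO (217-fold dilution) after 5 h, incubated 16 h at 37C. CCF4-AM substrate 2 h at room temperature; 460/530 nm emission ratio, gain fitted against DMSO.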", "values": [
      {"compound": "CC[C@]12CCCN3CCc4c(n(c5ccccc45)[C@@](O)(C(=O)OC)C1)[C@@H]32", "outcome": "inactive"},
      {"compound": "CCCC(=O)C(C)=O", "outcome": "inactive"},
      {"compound": "CCCCNC(=O)NS(=O)(=O)c1ccc(N)cc1", "outcome": "inactive"},
      {"compound": "CC(CCO)CCc1ccccc1", "note": "(configuration not stated)", "outcome": "inactive"},
      {"compound": "Cc1ccc2ccccc2n1", "outcome": "inactive"},
      {"compound": "COc1ccc(OC)c(OC)c1", "outcome": "inactive"},
      {"compound": "COCCOCCOCCOCCOCCO", "outcome": "inactive"},
      {"compound": "c1ccc(CCCc2ccccn2)cc1", "outcome": "inactive"},
      {"compound": "CCC(C(=O)NC(N)=O)c1ccccc1", "note": "(configuration not stated)", "outcome": "inactive"},
      {"compound": "C=C(C)C(=O)NCCCN(C)C", "outcome": "inactive"},
      {"compound": "O=Cc1ccc(Cl)c([N+](=O)[O-])c1", "outcome": "inactive"},
      {"compound": "CCCCC/C=C/C=C/C=O", "outcome": "inactive"},
      {"compound": "CC(CN1c2ccccc2Sc2ccccc21)N(C)C", "note": "(configuration not stated)", "outcome": "inactive"},
      {"compound": "O=C(Oc1ccccc1)c1ccc(O)cc1", "outcome": "inactive"},
      {"compound": "CC(C)c1ccc(C(C)C)cc1", "outcome": "inactive"},
      {"compound": "CC(C)(C)c1cc(CCC(=O)NN)cc(C(C)(C)C)c1O", "outcome": "inactive"},
      {"compound": "CCCc1ccccc1O", "outcome": "inactive"}
    ]},
    {"biological_target": "Cellular tumor antigen p53 (Homo sapiens) (UniProt P04637)", "test": "TOX21_p53_BLA_p5_ratio: Tox21 HCT-116 p53 Agonism Beta-lactamase Assay, Ratio, Phase 5 (AID 2283599)", "outline": "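HCT-116 cells carrying a p53-inducible beta-lactamase reporter were seeded at 4000 cells/well and dosed after 5 h with compound in DMSO (217-fold dilution). After 16 h at 37C, CCF4-AM substrate was added for 2 h, and the 460/530 nm emission ratio was scored as gain-of-signal versus DMSO.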", "values": [
      {"compound": "CC(=O)Nc1ccc(C)cc1C", "outcome": "inactive"},
      {"compound": "Cc1ccc(S)cc1", "outcome": "inactive"},
      {"compound": "O=C(O)c1cn(-c2ccc(F)cc2)c2cc(N3CCNCC3)c(F)cc2c1=O", "outcome": "inactive"},
      {"compound": "COc1cc(C=O)ccc1OC(=O)C(C)C", "outcome": "inactive"},
      {"compound": "CC(=O)OCc1ccc2c(c1)OCO2", "outcome": "inactive"},
      {"compound": "O=c1cc(-c2ccccc2)oc2cc(O)cc(O)c12", "AC50": "22.3 µM (active)"},
      {"compound": "CC(C)=CCC[C@](C)(O)[C@@H]1CC=C(C)CC1", "outcome": "inactive"},
      {"compound": "O=C(O)CCCCCCCC(=O)O", "outcome": "inactive"},
      {"compound": "Nc1cccc(S(=O)(=O)c2cccc(N)c2)c1", "outcome": "inactive"},
      {"compound": "BrC1CCC(Br)C(Br)CCC(Br)C(Br)CCC1Br", "note": "(configuration not stated)", "outcome": "inactive"},
      {"compound": "Nc1cc([N+](=O)[O-])ccc1O", "outcome": "inactive"},
      {"compound": "CC1=CCC2C(C1)C2(C)C", "note": "(configuration not stated)", "outcome": "inactive"},
      {"compound": "Clc1nc(C(Cl)(Cl)Cl)c(Cl)c(Cl)c1Cl", "outcome": "inactive"},
      {"compound": "O=C(O)COCCN1CCN(C(c2ccccc2)c2ccc(Cl)cc2)CC1", "note": "(configuration not stated)", "outcome": "inactive"},
      {"compound": "C[Si](O[Si](C)(C)C)O[Si](C)(C)C", "outcome": "inactive"},
      {"compound": "OC[C@H]1O[C@H](O[C@]2(CCl)O[C@H](CCl)[C@@H](O)[C@@H]2O)[C@H](O)[C@@H](O)[C@H]1Cl", "outcome": "inactive"},
      {"compound": "FC1(F)C(F)(F)C(F)(F)C2(F)C(F)(C1(F)F)C(F)(F)C(F)(F)C1(F)C(F)(F)C(F)(F)C(F)(F)C(F)(F)C12F", "note": "(configuration not stated)", "outcome": "inactive"},
      {"compound": "Nc1ccc(S(N)(=O)=O)cc1", "outcome": "inactive"},
      {"compound": "O=S(=O)(O)c1ccc(O)c2ncccc12", "outcome": "inactive"},
      {"compound": "COc1ccc(NC(=O)CC(C)=O)cc1", "outcome": "inactive"},
      {"compound": "CN1[C@@H]2CC(OC(=O)[C@H](CO)c3ccccc3)C[C@H]1[C@@H]1O[C@@H]12", "note": "(some centres not stated)", "outcome": "inactive"},
      {"compound": "CC[C@]12CCCN3CCc4c(n(c5ccccc45)[C@@](O)(C(=O)OC)C1)[C@@H]32", "outcome": "inactive"},
      {"compound": "CCCC(=O)C(C)=O", "outcome": "inactive"},
      {"compound": "CCCCNC(=O)NS(=O)(=O)c1ccc(N)cc1", "outcome": "inactive"},
      {"compound": "CC(CCO)CCc1ccccc1", "note": "(configuration not stated)", "outcome": "inactive"},
      {"compound": "Cc1ccc2ccccc2n1", "outcome": "inactive"},
      {"compound": "COc1ccc(OC)c(OC)c1", "outcome": "inactive"},
      {"compound": "COCCOCCOCCOCCOCCO", "outcome": "inactive"},
      {"compound": "c1ccc(CCCc2ccccn2)cc1", "outcome": "inactive"},
      {"compound": "CCC(C(=O)NC(N)=O)c1ccccc1", "note": "(configuration not stated)", "outcome": "inactive"},
      {"compound": "C=C(C)C(=O)NCCCN(C)C", "outcome": "inactive"},
      {"compound": "O=Cc1ccc(Cl)c([N+](=O)[O-])c1", "outcome": "inactive"},
      {"compound": "CCCCC/C=C/C=C/C=O", "outcome": "inactive"},
      {"compound": "CC(CN1c2ccccc2Sc2ccccc21)N(C)C", "note": "(configuration not stated)", "AC50": "43.5 µM (active)", "outcome": "inactive"},
      {"compound": "O=C(Oc1ccccc1)c1ccc(O)cc1", "outcome": "inactive"},
      {"compound": "CC(C)c1ccc(C(C)C)cc1", "outcome": "inactive"},
      {"compound": "CC(C)(C)c1cc(CCC(=O)NN)cc(C(C)(C)C)c1O", "outcome": "inactive"},
      {"compound": "CCCc1ccccc1O", "outcome": "inactive"}
    ]},
    {"tested_on": "not listed separately", "test": "TOX21_p53_BLA_p5_viability: Viability Assessment in the Tox21 HCT-116 p53 Agonism Beta-lactamase Assay, Phase 5 (AID 2283600)", "outline": "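HCT-116 p53 beta-lactamase reporter cells, 4000/well, were exposed to compound (pin transfer, 217-fold dilution) for 16 hours at 37C. Cellular ATP was read by CellTiter-Glo luminescence after 30 min at room temperature.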", "values": [
      {"compound": "Cc1ccc(S)cc1", "outcome": "inactive"},
      {"compound": "CC(=O)OCc1ccc2c(c1)OCO2", "outcome": "inactive"},
      {"compound": "O=c1cc(-c2ccccc2)oc2cc(O)cc(O)c12", "outcome": "inactive"},
      {"compound": "CC(C)=CCC[C@](C)(O)[C@@H]1CC=C(C)CC1", "outcome": "inactive"},
      {"compound": "O=C(O)CCCCCCCC(=O)O", "outcome": "inactive"},
      {"compound": "Nc1cccc(S(=O)(=O)c2cccc(N)c2)c1", "outcome": "inactive"},
      {"compound": "BrC1CCC(Br)C(Br)CCC(Br)C(Br)CCC1Br", "note": "(configuration not stated)", "outcome": "inactive"},
      {"compound": "Nc1cc([N+](=O)[O-])ccc1O", "outcome": "inactive"},
      {"compound": "CC1=CCC2C(C1)C2(C)C", "note": "(configuration not stated)", "outcome": "inactive"},
      {"compound": "Clc1nc(C(Cl)(Cl)Cl)c(Cl)c(Cl)c1Cl", "outcome": "inactive"},
      {"compound": "O=C(O)COCCN1CCN(C(c2ccccc2)c2ccc(Cl)cc2)CC1", "note": "(configuration not stated)", "outcome": "inactive"},
      {"compound": "C[Si](O[Si](C)(C)C)O[Si](C)(C)C", "outcome": "inactive"},
      {"compound": "OC[C@H]1O[C@H](O[C@]2(CCl)O[C@H](CCl)[C@@H](O)[C@@H]2O)[C@H](O)[C@@H](O)[C@H]1Cl", "outcome": "inactive"},
      {"compound": "FC1(F)C(F)(F)C(F)(F)C2(F)C(F)(C1(F)F)C(F)(F)C(F)(F)C1(F)C(F)(F)C(F)(F)C(F)(F)C(F)(F)C12F", "note": "(configuration not stated)", "outcome": "inactive"},
      {"compound": "Nc1ccc(S(N)(=O)=O)cc1", "outcome": "inactive"},
      {"compound": "O=S(=O)(O)c1ccc(O)c2ncccc12", "outcome": "inactive"},
      {"compound": "COc1ccc(NC(=O)CC(C)=O)cc1", "outcome": "inactive"},
      {"compound": "CN1[C@@H]2CC(OC(=O)[C@H](CO)c3ccccc3)C[C@H]1[C@@H]1O[C@@H]12", "note": "(some centres not stated)", "outcome": "inactive"},
      {"compound": "CC[C@]12CCCN3CCc4c(n(c5ccccc45)[C@@](O)(C(=O)OC)C1)[C@@H]32", "outcome": "inactive"},
      {"compound": "CCCC(=O)C(C)=O", "outcome": "inactive"},
      {"compound": "CCCCNC(=O)NS(=O)(=O)c1ccc(N)cc1", "outcome": "inactive"},
      {"compound": "Cc1ccc2ccccc2n1", "outcome": "inactive"},
      {"compound": "COc1ccc(OC)c(OC)c1", "outcome": "inactive"},
      {"compound": "c1ccc(CCCc2ccccn2)cc1", "outcome": "inactive"},
      {"compound": "CCC(C(=O)NC(N)=O)c1ccccc1", "note": "(configuration not stated)", "outcome": "inactive"},
      {"compound": "C=C(C)C(=O)NCCCN(C)C", "outcome": "inactive"},
      {"compound": "CC(CN1c2ccccc2Sc2ccccc21)N(C)C", "note": "(configuration not stated)", "AC50": "39.8 µM (active)"},
      {"compound": "O=C(Oc1ccccc1)c1ccc(O)cc1", "outcome": "inactive"},
      {"compound": "CC(C)c1ccc(C(C)C)cc1", "outcome": "inactive"},
      {"compound": "CC(C)(C)c1cc(CCC(=O)NN)cc(C(C)(C)C)c1O", "outcome": "inactive"},
      {"compound": "CCCc1ccccc1O", "outcome": "inactive"}
    ]}
  ]
}
